Experimental data from PubChem BioAssay.
The source made the active and inactive calls.

How the values were obtained:
[1] = small molecules captured by biotinylated probe aFSTL3 – biochemical, small-molecule microarray, fluorescence 635/667, stem cell growth factor project, primary screen (AID 1064); details: higher = more signal;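 further: measures binding of the biotinylated anti-FSTL3 antibody to printed compounds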
[2] = binders from COS7 lysate, DM2A8 probe, primary screen, torsin A project, cell lysate, small-molecule microarray, fluorescence 635/667 (AID 1065); details: higher = more signal, COS7 lysate expressing mutant human TOR1A
[3] = small molecules captured by biotinylated probe aFGF2 – biochemical, small-molecule microarray, fluorescence 635/667, stem cell growth factor project, primary screen (AID 1067); details: higher = more signal;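 further: measures binding of biotinylated aFGF2 protein to printed compounds on slides; z-score merges feature fluorescence and signal-to-noise across triplicate slides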
[4] = small molecules captured by biotinylated probe aFGF10 – biochemical, small-molecule microarray, fluorescence 635/667, stem cell growth factor project, primary screen (AID 1071); details: higher = more signal;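 further: score merges 667 nm spot intensity and signal to noise from triplicate slides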
[5] = biological target: Neurogenic locus notch homolog protein 2 (Homo sapiens) (UniProt Q04721); experiment: small molecules binding Notch2 protein – biochemical, small-molecule microarray, 635 nm fluorescence, stem cell growth factors, primary screen (AID 1073); details: higher = more signal
Chain of Neurogenic locus notch homolog protein 2 (Homo sapiens) (Q04721 whole entry, looked up, canonical isoform): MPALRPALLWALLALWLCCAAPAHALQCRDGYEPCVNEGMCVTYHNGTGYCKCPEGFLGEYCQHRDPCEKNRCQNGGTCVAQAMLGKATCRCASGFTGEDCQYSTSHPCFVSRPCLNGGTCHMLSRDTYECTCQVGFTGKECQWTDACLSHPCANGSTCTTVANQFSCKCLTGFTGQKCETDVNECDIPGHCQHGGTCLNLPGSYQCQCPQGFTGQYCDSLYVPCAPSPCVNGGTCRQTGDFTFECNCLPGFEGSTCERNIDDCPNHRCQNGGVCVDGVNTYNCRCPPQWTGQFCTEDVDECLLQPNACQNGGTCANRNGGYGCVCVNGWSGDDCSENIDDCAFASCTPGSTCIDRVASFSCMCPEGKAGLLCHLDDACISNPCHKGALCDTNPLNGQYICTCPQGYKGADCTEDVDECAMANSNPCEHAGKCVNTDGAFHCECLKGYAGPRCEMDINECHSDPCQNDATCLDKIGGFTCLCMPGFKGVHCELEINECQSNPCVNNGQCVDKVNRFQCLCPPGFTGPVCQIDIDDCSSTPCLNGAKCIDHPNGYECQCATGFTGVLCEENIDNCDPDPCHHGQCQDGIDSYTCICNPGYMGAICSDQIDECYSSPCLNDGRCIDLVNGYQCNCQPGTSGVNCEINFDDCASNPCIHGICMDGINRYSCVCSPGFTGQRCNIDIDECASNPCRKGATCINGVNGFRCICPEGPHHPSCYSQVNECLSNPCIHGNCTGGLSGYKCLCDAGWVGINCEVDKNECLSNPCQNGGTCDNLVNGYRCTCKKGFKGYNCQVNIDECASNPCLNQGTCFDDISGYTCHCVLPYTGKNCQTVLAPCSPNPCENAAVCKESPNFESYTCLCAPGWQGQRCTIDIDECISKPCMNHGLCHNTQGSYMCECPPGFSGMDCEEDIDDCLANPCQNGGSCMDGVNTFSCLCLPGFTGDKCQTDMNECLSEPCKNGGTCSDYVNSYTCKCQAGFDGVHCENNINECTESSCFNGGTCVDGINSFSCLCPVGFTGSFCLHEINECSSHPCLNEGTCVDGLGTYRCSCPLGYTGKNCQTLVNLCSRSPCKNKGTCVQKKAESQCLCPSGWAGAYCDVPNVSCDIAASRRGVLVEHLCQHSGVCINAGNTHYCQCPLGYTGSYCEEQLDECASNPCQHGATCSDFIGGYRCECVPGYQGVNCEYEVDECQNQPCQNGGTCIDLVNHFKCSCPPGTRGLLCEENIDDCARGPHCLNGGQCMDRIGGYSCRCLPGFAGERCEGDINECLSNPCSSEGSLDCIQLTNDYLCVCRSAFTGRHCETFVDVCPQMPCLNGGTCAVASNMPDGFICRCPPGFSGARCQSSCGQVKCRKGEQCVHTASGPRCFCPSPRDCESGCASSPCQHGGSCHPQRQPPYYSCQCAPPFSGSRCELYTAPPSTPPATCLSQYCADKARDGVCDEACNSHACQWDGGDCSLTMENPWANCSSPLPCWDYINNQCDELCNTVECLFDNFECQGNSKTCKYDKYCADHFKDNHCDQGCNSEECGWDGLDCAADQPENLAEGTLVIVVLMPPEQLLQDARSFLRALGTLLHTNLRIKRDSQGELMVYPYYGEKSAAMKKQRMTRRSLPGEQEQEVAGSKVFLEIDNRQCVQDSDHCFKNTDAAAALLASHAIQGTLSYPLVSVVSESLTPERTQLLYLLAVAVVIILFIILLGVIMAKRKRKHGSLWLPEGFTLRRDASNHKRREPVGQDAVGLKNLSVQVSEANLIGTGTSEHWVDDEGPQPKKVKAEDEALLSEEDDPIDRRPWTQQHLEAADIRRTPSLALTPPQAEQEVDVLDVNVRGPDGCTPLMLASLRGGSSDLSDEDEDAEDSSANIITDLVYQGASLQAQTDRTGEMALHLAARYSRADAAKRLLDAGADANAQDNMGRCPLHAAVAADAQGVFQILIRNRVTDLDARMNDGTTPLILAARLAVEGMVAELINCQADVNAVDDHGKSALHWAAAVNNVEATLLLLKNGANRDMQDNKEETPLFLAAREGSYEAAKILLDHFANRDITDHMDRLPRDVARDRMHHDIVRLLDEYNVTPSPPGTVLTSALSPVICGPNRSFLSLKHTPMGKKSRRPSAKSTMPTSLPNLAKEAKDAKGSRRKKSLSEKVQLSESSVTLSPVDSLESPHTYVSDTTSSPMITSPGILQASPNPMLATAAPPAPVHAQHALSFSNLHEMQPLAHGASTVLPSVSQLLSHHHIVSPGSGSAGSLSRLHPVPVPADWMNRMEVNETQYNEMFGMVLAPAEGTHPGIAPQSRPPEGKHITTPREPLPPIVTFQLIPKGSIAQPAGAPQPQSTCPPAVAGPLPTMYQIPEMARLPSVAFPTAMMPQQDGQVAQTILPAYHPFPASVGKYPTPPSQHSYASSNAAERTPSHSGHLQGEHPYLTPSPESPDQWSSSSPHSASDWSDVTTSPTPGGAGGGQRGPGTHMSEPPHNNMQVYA

[6] = biological target: Pro-neuregulin-1, membrane-bound isoform (Homo sapiens) (UniProt Q02297); experiment: small molecules binding neuregulin-1 protein – biochemical, small-molecule microarray, fluorescence 635/667, psychiatric disease protein project, primary screen (AID 1075); details: NRG1 binding, 635 nm fluorescence, higher = more signal;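 further: score combines 667 nm spot fluorescence with signal to noise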
Chain of Pro-neuregulin-1, membrane-bound isoform (Homo sapiens) (Q02297 whole entry, looked up, the tested form may be a part, canonical isoform): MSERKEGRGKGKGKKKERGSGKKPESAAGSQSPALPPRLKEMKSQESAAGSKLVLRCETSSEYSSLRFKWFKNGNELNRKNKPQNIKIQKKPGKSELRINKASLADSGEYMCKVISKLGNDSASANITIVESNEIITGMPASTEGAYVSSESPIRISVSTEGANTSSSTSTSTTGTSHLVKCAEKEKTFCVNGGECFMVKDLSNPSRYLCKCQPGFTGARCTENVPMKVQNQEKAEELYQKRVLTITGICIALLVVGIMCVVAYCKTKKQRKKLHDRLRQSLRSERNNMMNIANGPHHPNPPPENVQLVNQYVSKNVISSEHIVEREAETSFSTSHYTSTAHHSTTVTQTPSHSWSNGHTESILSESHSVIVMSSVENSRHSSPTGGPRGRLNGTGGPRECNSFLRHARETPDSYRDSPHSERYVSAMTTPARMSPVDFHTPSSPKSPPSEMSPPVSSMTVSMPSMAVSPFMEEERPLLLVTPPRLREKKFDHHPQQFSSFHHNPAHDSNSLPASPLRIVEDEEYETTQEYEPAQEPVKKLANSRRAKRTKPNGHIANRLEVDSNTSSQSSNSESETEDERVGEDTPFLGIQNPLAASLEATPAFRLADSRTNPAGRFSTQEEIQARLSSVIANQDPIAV

[7] = tested on: Neuregulin-1 EGF-like domain; experiment: small molecules binding NRG1 EGF domain – biochemical, small-molecule microarray, 635 nm fluorescence, primary screen (AID 1081); details: higher = more signal;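 further: binding of the protein to compounds printed on small-molecule microarray slides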
[8] = FRG1 expression reporter modulators in myotubes – cell-based, C2C12 myotubes, firefly/Renilla luciferase, luminescence, FRG1 inhibition for FSHD, primary screen (AID 1084); details: FRG1 promoter luciferase, higher = more signal, called active from +8 up or from −8 down
[9] = small molecules captured by biotinylated probe aFST – biochemical, small-molecule microarray, fluorescence 635/667, stem cell growth factor project, primary screen (AID 1086); details: higher = more signal;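 further: score merges 667 nm fluorescence with signal-to-noise of each printed compound spot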
[10] = binders of probe aHhip on microarray, primary screen, stem cell growth factor project, biochemical, small-molecule microarray, fluorescence 635/667 (AID 1087); details: higher = more signal;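 further: score merges spot fluorescence at 667nm with spot signal to noise ratio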

Row | Compound | composite z-score [1] | composite z-score [2] | composite z-score [3] | composite z-score [4] | composite z-score [5] | composite z-score [6] | composite z-score [7] | z-score [8] | composite z-score [9] | composite z-score [10]
1 | COCCOC(=O)N1C(=O)[C@@]2(c3cc(C#Cc4ccc(OC)cc4)ccc31)[C@H](c1ccc(OCCO)cc1)N1[C@H](c3ccccc3)[C@H](c3ccccc3)OC(=O)[C@H]1[C@@H]2C(N)=O | 0.261 | 1.24 | -0.0128 | 0.646 | 1.46 | 1.25 | 1.26 | 1.06 (inactive) | 0.851 | 0.0972
2 | Cc1ccccc1C(O)C1C=CC2C(=O)N(Cc3ccccc3)C(=O)C2N1n1cnnc1 (stereo not given) | -0.281 | 0.34 | -0.0085 | 0.304 | 1.02 | 1.03 | 0.92 | 0.253 (inactive) | 0.475 | 0.0053
3 | CN(C)C(=O)[C@@]1(CCC(=O)OC(C)(C)C)N=C(c2ccc(OCCCO)cc2)O[C@H]1c1ccccc1N=[N+]=[N-] | 0.294 | 1.45 | 0.0168 | 0.739 | 1.2 | 1.96 | 1.52 | 0.768 (inactive) | 1.79 | 0.245
4 | COC(=O)[C@@]1(Cc2ccc(OC)cc2)[C@H]2c3cc(C(=O)N4CCCC4)n(Cc4ccc(C)o4)c3C[C@H]2CN1C(=O)c1ccccc1 | 0.833 | -0.0673 | 0.218 | 1.15 | 1.62 | 1.83 | 0.266 | 8.22 (active) | 1.05 | -0.116
5 | C=CCOC(=O)[C@H]1[C@@H]2C(=O)O[C@@H](c3ccccc3)[C@@H](c3ccccc3)N2[C@@H](c2ccc(OCCOC(=O)[C@H]3C[C@H]4C(=O)N[C@@H](CCCCN(C)C)C(=O)N4[C@H]3c3ccc(O)cc3)cc2)[C@]12C(=O)Nc1ccccc12 | 0.27 | 0.91 | -0.033 | 0.445 | 0.349 | -0.013 | 1.19 | 0.139 (inactive) | 0.86 | 0.0524
6 | COc1ccc(C(=O)Nc2ccc(CN3C(=O)[C@@]4(O[C@@H](CC(=O)N5Cc6ccccc6C[C@H]5CO)[C@H]([Si](C)(C)c5ccc(OC)cc5)[C@H]4C)c4ccccc43)cc2)cc1 | -0.313 | 0.17 | 0.0275 | 0.158 | -0.0395 | 0.822 | 1.1 | -4.29 (inactive) | 0.185 | -0.173
7 | NC(=O)[C@@H]1[C@H]2C(=O)O[C@H](c3ccccc3)[C@H](c3ccccc3)N2[C@H](c2ccccc2OCCO)[C@@]12C(=O)Nc1ccc(C#CCCO)cc12 | -0.159 | 0.45 | -0.0502 | -0.0477 | 0.0307 | 0.352 | 0.0434 | 0.7 (inactive) | -0.0579 | -0.236
8 | CC(C)(C)OC(=O)CC[C@@]1(C(=O)N2CCCCC2)N=C(c2ccc(OCCCO)cc2)O[C@@H]1c1ccccc1CN=[N+]=[N-] | 0.165 | 0.159 | 0.103 | 0.355 | 1.65 | 1.98 | 1.22 | -1.98 (inactive) | 1.63 | 0.0854
9 | C[N+](C)(C)CCCC[C@@H]1NC(=O)[C@H]2C[C@@H](C(=O)NCCCCCCN)[C@@H](c3cccc(OCCO)c3)N2C1=O | 1.71 | 1.85 | 0.0852 | 0.765 | 0.791 | 1.14 | 1.49 | 0.029 (inactive) | 0.592 | 1.13
10 | CC(C)c1ccc(NN2C(C(O)c3ccccn3)C=CC3C(=O)N(c4ccccc4)C(=O)C32)cc1 (stereo not given) | -0.311 | 0.205 | 0.235 | 1.17 | 1.64 | 1.64 | 1.42 | 3.43 (inactive) | 1.49 | 0.347
11 | CCCNC(=O)[C@@H]1c2ccccc2C(=O)N(CC23CC4CC(CC(C4)C2)C3)[C@H]1c1ccc(CO)cc1 | -0.371 | -0.101 | -0.0588 | 0.618 | 1.56 | 1.3 | 1.26 | -2.41 (inactive) | 1.3 | 0.0373
12 | COCCCNC(=O)[C@]1(CCS(=O)(=O)c2ccccc2)N=C(c2ccc(OCCCO)cc2)O[C@@H]1c1ccccc1 | -0.0225 | 1.05 | 0.124 | 0.786 | 1.57 | 2.12 | 1.22 | -1.91 (inactive) | 1.26 | -0.166
13 | COC(=O)[C@@]1(Cc2ccccc2)[C@H]2c3cc(C(=O)N(C)C)n(Cc4ccccn4)c3C[C@H]2CN1C(=O)c1ccccc1 | 0.907 | 1.6 | 0.305 | 0.76 | 1.15 | 2.33 | 1.31 | 1.01 (inactive) | 1.27 | 0.0302
14 | COCCOC(=O)N1C(=O)[C@@]2(c3cc(C#CC4(O)CCCCCC4)ccc31)[C@H](C(=O)N1CCN(c3ncccn3)CC1)[C@H]1C(=O)O[C@H](c3ccccc3)[C@H](c3ccccc3)N1[C@@H]2c1ccc(O)cc1 | -0.238 | 0.413 | 0.0228 | 0.806 | 0.372 | 0.438 | 1.22 | -0.617 (inactive) | -0.123 | -0.0618
15 | COc1cccc(C[C@H]2C[C@@H](CO[Si](C(C)C)(C(C)C)C(C)C)N3C(=O)[C@]4(C(C)=O)O[C@]23[C@H]2C(=O)N(C)C(=O)[C@H]24)c1 | -0.46 | 0.395 | -0.021 | 0.407 | 0.797 | 0.143 | 0.996 | 0.165 (inactive) | 0.421 | -0.0618
16 | C=CC[C@]1(C(=O)NCC(O)CO)N=C(c2ccc(OCCCO)cc2)O[C@H]1c1ccccc1N=[N+]=[N-] (stereo not given in full) | 0.227 | -0.444 | 0.0649 | 0.154 | 0.323 | 1.8 | 1.11 | 1.25 (inactive) | 0.375 | 0.23
17 | NC(=O)NCC#Cc1ccc2c(c1)[C@]1(C(=O)N2)[C@H](c2ccc(OCCO)cc2)N2[C@H](c3ccccc3)[C@H](c3ccccc3)OC(=O)[C@H]2[C@@H]1C(=O)N1CCN(c2ncccn2)CC1 | -0.584 | 0.936 | -0.0767 | 0.766 | 0.0776 | 0.29 | -0.178 | 0.565 (inactive) | -0.194 | -0.0564
18 | O=C1O[C@@H](c2ccccc2)[C@@H](c2ccccc2)N2[C@@H](c3ccc(O)cc3)[C@]3(C(=O)Nc4ccc(C#CC5=CCCCC5)cc43)[C@@H](C(=O)Nc3nc4ccccc4s3)[C@H]12 | -0.371 | 0.449 | -0.0455 | 1.27 | 1.5 | 1.34 | 1.18 | -0.453 (inactive) | 0.647 | -0.171
19 | COC(=O)c1c(CC[C@@H](CO)NC(=O)N[C@@H](C)Cn2cc(C3(O)CCCC3)nn2)oc(C(C)=O)c1C(=O)OC | -0.36 | 0.715 | -0.154 | 0.143 | 0.263 | 0.974 | 1.02 | 0.533 (inactive) | 0.517 | 0.0002
20 | COCCOC(=O)N1C(=O)[C@@]2(c3cc(C#CC4(O)CCCCCC4)ccc31)[C@H](C(=O)N1CCc3cc(OC)c(OC)cc3C1)[C@H]1C(=O)O[C@H](c3ccccc3)[C@H](c3ccccc3)N1[C@@H]2c1ccccc1OCCO | -0.0526 | 1.46 | 0.119 | 0.665 | 1.15 | 0.491 | 1.22 | -0.165 (inactive) | 1.08 | 0.623
21 | COC(=O)C(CC#Cc1ccc2c(c1)[C@]1(C(=O)N2)[C@H](c2ccc(OCCO)cc2)N2[C@H](c3ccccc3)[C@H](c3ccccc3)OC(=O)[C@H]2[C@@H]1C(=O)O)C(=O)OC | 0.915 | 0.831 | 0.102 | 0.727 | 0.85 | 2.03 | 1.26 | -0.434 (inactive) | 1.37 | 0.398
22 | CC(C)N1C(=O)c2ccccc2[C@](C)(C(=O)O)[C@@H]1c1ccc(CO)cc1 | 0.513 | -0.671 | -0.0255 | -0.0804 | -0.663 | 0.752 | -0.0487 | 0.726 (inactive) | 0.112 | -0.0708
23 | COc1ccc(C(=O)Nc2ccc3c(c2)[C@]2(O[C@@H](CCO)[C@H]([Si](C)(C)c4ccc(OC)cc4)[C@H]2C)C(=O)N3Cc2ccccc2)cc1 | 0.0295 | 0.203 | -0.155 | -0.0615 | 0.0879 | 0.725 | 0.913 | -3.63 (inactive) | -0.0897 | -0.0237
24 | COC(=O)C(CC#Cc1ccc2c(c1)[C@]1(C(=O)N2)[C@H](c2ccccc2OCCO)N2[C@H](c3ccccc3)[C@H](c3ccccc3)OC(=O)[C@H]2[C@@H]1C(=O)Nc1nc2ccccc2s1)C(=O)OC | -0.214 | 0.675 | 0.0563 | 0.605 | 1.05 | 1.47 | 1.26 | 1.94 (inactive) | 0.446 | 0.0329
25 | COCCCNC(=O)[C@@H]1c2ccccc2C(=O)N(Cc2cc(F)cc(C(F)(F)F)c2)[C@H]1c1ccc(CO)cc1 | 0.211 | -0.303 | -0.233 | -0.535 | -0.984 | -0.676 | 0.716 | 0.154 (inactive) | -0.395 | -0.134
26 | C=CC[C@@]1(C(=O)NCC(O)CO)N=C(c2ccc(OCCCO)cc2)O[C@@H]1c1ccccc1 (stereo not given in full) | 1.49 | 2.09 | 0.255 | 0.44 | -0.565 | 1.64 | 0.845 | -1.09 (inactive) | 0.872 | 0.108
27 | CCCCC(O)C1C=CC2C(=O)N(Cc3ccccc3)C(=O)C2N1n1cnnc1 (stereo not given) | -0.246 | 0.095 | 0.0311 | 0.22 | 0.225 | 1.1 | 1.08 | 0.2 (inactive) | 0.437 | 0.312
28 | COc1ccc([Si](C)(C)[C@@H]2[C@@H](CC(=O)N3Cc4ccccc4C[C@H]3CO)O[C@]3(C(=O)N(Cc4cccc(N5CCCCC5=O)c4)c4ccccc43)[C@H]2C)cc1 | -0.429 | 0.569 | 0.0207 | 0.494 | 0.523 | 0.69 | 0.899 | -2.18 (inactive) | 0.272 | -0.0994
29 | OCc1ccc(-c2cc[n+](Cc3cccc(OC(F)(F)F)c3)cc2)cc1 | 0.253 | 0.502 | -0.0887 | -0.0076 | 1.4 | 1.48 | 0.946 | 1.41 (inactive) | 0.597 | -0.0994
30 | O=C1O[C@H](c2ccccc2)[C@H](c2ccccc2)N2[C@H]1[C@@H](C(=O)N1CCCCCCC1)[C@]1(C(=O)Nc3ccc(C#CCCO)cc31)[C@H]2c1ccc(OCCO)cc1 | 3.51 | 2.79 | 0.972 | 1.49 | 1.76 | 2.84 | 1.35 | -0.409 (inactive) | 3.33 | 2.53
